This is a sample that favours compounds with a hit; in the whole collection about 21% have one here.
Pf growth 96h = Primary qHTS for delayed death inhibitors of the malarial parasite plastid, 96 hour incubation; P. falciparum luciferase reporter growth, 96 h; Potency, µM (series often up to 28.7 µM), hits mostly inhibitors; 320,000 tested, 6.9% active; AID 504834, 2011
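Parasite growth measured via integrated firefly luciferase reporter in P. falciparum. Infected erythrocytes at 2% hematocrit, 0.05% parasitemia final were treated 96 hours at 37 C under 5% CO2, and luminescence was read.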
SARS PLpro yeast = qHTS of Yeast-based Assay for SARS-CoV PLP; S. cerevisiae expressing SARS-CoV PLpro, growth rescue; Potency, µM (highest dose often 32.9 µM), actives largely listed as activators; 330,000 tested, 0.19% active; calls by dose curve; further: nearly all actives have a fitted effect of over 55% in size
Cycloheximide cs = Cycloheximide Counterscreen for Small Molecule Inhibitors of Shiga Toxin; cell reporter, cycloheximide protein synthesis inhibition counterscreen; max response, %; 300,000 tested, 12% active; AID 2314, 2010; in the data active means max response mostly above about 13%, no sharp cut-off; inactive means mostly below about 14%; further: read at 38.3 µM for the half of the compounds with a filed dose
Pf growth 48h = Primary qHTS for delayed death inhibitors of the malarial parasite plastid, 48 hour incubation. P. falciparum luciferase growth in erythrocytes, 48 h. Potency, µM (top dose mostly 28.7 µM), actives largely listed as inhibitors. 310,000 tested, 5.9% active. AID 504832, 2011
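Cell-based growth assay: transgenic P. falciparum expressing firefly luciferase, cultured in red cells within RPMI 1640 containing 0.5% w/v Albumax, 24 mM bicarbonate and gentamycin. A drop in luciferase activity indicates inhibition.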
Shiga inhibitor = A qHTS for Small Molecule Inhibitors of Shiga Toxin. Vero cells, Shiga toxin protein synthesis inhibition reporter. inhibition, % at 38.7 µM. 290,000 tested, 9.2% active; in the data active means inhibition mostly above about 28%, no sharp cut-off; inactive means mostly below about 43%
NS1 inh = qHTS Assay for Inhibitors of Influenza NS1 Protein Function; Potency, µM (series often up to 46.1 µM); 270,000 tested, 0.4% active; calls by dose curve; further: actives are rising curves; nearly all actives have a fitted effect of over 50% in size
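OD600 was taken as the measure of yeast growth restored by compound in an NS1-expressing S. cerevisiae strain. Cells had been washed out of glucose medium and diluted 1:100 into galactose -URA medium, pH 6.0.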
Large screens that a line does not name were inactive. Unless noted, the call rests on the fitted dose curve; in most records, active means well fitted inhibition curve with a large enough effect; inconclusive means small, poorly fitted or top-dose-only effect, or another doubt; inactive means no such curve, though single readings can be large or run the other way.

Clc1ccc(CSc2nnc3ccccn23)c(Cl)c1	Cycloheximide cs 60, Shiga inhibitor 40
COc1ccc(C(C)=O)cc1COC(=O)c1cccnc1SC	none (no result: NS1 inh)
Cc1ccc(S(=O)(=O)N2CCOCC2)cc1NC(=O)CNc1ccccc1N1CCCC1=O	Pf growth 96h inconclusive, Pf growth 48h 9.28µM (no result: Cycloheximide cs, Shiga inhibitor, NS1 inh)
CCC(C)(C)NC(=O)C(c1ccc(C)cc1)N(Cc1ccco1)C(=O)Cn1nnc2ccccc21 (stereo not drawn)	Pf growth 48h inconclusive
O=C(NC(=S)Nc1cc(C(F)(F)F)ccc1N1CCOCC1)c1sc2ccccc2c1Cl	Pf growth 96h 3.3µM, Pf growth 48h 2.1µM
NS(=O)(=O)c1ccc(NNC(=O)c2sccc2Cl)cc1	none
O=C(NNc1c2ccccc2nc2ccccc12)C(O)c1ccccc1 (stereo not drawn)	Pf growth 96h 0.41µM, Pf growth 48h inconclusive
CCCc1ccc2oc(C(=O)N3CCCC3)c(C)c2c1	Pf growth 96h inconclusive, Cycloheximide cs 30 (no result: Shiga inhibitor)
CC(C)N(Cc1nccn1C)C(=O)CC1C(=O)NCCN1Cc1ccc(F)cc1 (stereo not drawn)	Pf growth 96h 13µM
CC(Cc1nnc(SCC(=O)O)n1N)c1ccccc1 (stereo not drawn)	none
CCOC(=O)c1ccc(NC(=O)N2CCN(C(=O)c3ccco3)CC2)cc1	Pf growth 96h inconclusive, Pf growth 48h inconclusive
Cc1cc2ncc(-c3ccccc3)nc2cc1C	Cycloheximide cs 39, Shiga inhibitor 106
C=CCN1C(=O)CSc2ccc(C(=O)NC(C)c3ccccc3)cc21 (stereo not drawn)	Pf growth 96h 9.3µM
O=C(C1CCC(=O)N(C2CCCC2)C1)N1CCN(Cc2cccc(Cl)c2)CC1 (stereo not drawn)	none
Cc1ccc(C)c(NC(=S)NC(NC(=O)N(C)C)C(Cl)(Cl)Cl)c1 (stereo not drawn)	Pf growth 96h inconclusive, Pf growth 48h inconclusive
S=C(NCc1ccc(Cl)cc1)Nc1ccccc1Cl	none
CCCC1(C(=O)OC)NC(c2cc(OC)c(OC)c(OC)c2)C2C(=O)N(CC)C(=O)C21 (stereo not drawn)	none
COc1cccc(C(=O)NCc2ccc3c(c2)OCO3)c1OC	Pf growth 96h inconclusive
CCCSc1ccc([C@H]2N[C@@](C)(C(=O)OC)[C@H]3C(=O)N(C)C(=O)[C@@H]23)cc1	none (no result: Cycloheximide cs, Shiga inhibitor, NS1 inh)
O=C(CCc1ccccc1)Nc1ccc(Cl)cn1	SARS PLpro yeast inconclusive, Cycloheximide cs 46.0, Shiga inhibitor 134.1
Cc1cc(C)n2nc(-c3ccccc3)cc2n1	Cycloheximide cs 57, Shiga inhibitor 77
Cn1c(=O)oc2cc(S(=O)(=O)NCCC(=O)NCc3ccc(F)cc3)ccc21	Pf growth 96h 13µM
COc1ccc(CNC(=O)c2cccc(S(=O)(=O)N3CCCCC3)c2)cc1OC	Pf growth 96h inconclusive, Pf growth 48h inconclusive (no result: Cycloheximide cs, Shiga inhibitor, NS1 inh)
CO[C@H]1/C=C/O[C@@]2(C)Oc3c(C)c(O)c4c(O)c(c5c(c4c3C2=O)NC2(CCN(CC(C)C)CC2)N=5)=NC(=O)/C(C)=C\C=C\[C@H](C)[C@H](O)[C@@H](C)[C@@H](O)[C@@H](C)[C@H](OC(C)=O)[C@@H]1C	Pf growth 96h 5.4µM, Pf growth 48h 8.5µM (no result: SARS PLpro yeast, Cycloheximide cs, Shiga inhibitor, NS1 inh)
COc1ccccc1-n1cnc2cc(NCc3cccs3)ccc21	Cycloheximide cs 23.2, Shiga inhibitor 44.2 (no result: Pf growth 96h)
COc1cccc(N(CC(=O)NC(C)(C)C)C(=O)C2CSC(=O)C2)c1 (stereo not drawn)	none
CN(C(=O)c1ccco1)c1nc2c(s1)CCCC2	Cycloheximide cs 31.3, Shiga inhibitor 41.7 (no result: Pf growth 48h)
CCCN1CCC(NC(=O)CC2C(=O)NCCN2Cc2cccc(OC)c2)CC1 (stereo not drawn)	Pf growth 96h inconclusive
O=C1CSC(=S)N1/N=C/c1c(F)cccc1F	none
CC(C)[C@H]1CN=C2N(C[C@H](C)NC(=O)CCC3CCCCC3)[C@H](Cc3ccc(O)cc3)CN21	Pf growth 96h 4.15µM, Pf growth 48h 11.7µM
COc1ccc(OCCn2c(=O)sc3ccccc32)cc1	Pf growth 96h 2.9µM, Cycloheximide cs 25, Shiga inhibitor 81

Assay outcomes: PubChem BioAssay, National Center for Advancing Translational Sciences (NCATS)
